Measured values published in PubChem BioAssay AID2112 (National Center for Advancing Translational Sciences (NCATS), 2009).
About 15 (0.006%) of roughly 240,000 compounds were called active. The call rests on the fitted dose curve; in most records, active means well fitted inhibition curve with a large enough effect; inconclusive means small, poorly fitted or top-dose-only effect, or effect the other way, or another doubt; inactive means no such curve, though single readings can be large or run the other way. The list is a sample of the results.

What follows are molecules tested against Lysosomal alpha-glucosidase (Homo sapiens) (UniProt P10253) (assay: qHTS Assay for Inhibitors and Activators of Human alpha-Glucosidase From Spleen Homogenate). Conditions: 4-MU-alpha-glucoside fluorescence; series mostly up to 79.9 µM.
Source text: NIH Chemical Genomics Center [NCGC] NIH Molecular Libraries Probe Production Centers Network [MLPCN] MLPCN Grant: R03 MH084841-01 Assay Submitter (PI): Wei Zheng NCGC Assay Overview: Alpha-glucosidase is responsible for the hydrolysis of terminal, non-reducing 1,4-linked alpha-D-glucose residues, which releases alpha-D-glucose. It is a lysosomal hydrolase that is required for the degradation of a small percentage (1-3%) of cellular glycogen in humans. Deficiency of this enzyme results in glycogen-storage disease type II (GSDII), also referred to as Pompe disease, an autosomal recessive disorder. Structurally normal glycogen is accumulated in the lysosomes and cytoplasm in affected patients, primarily in muscle tissues. Excessive glycogen storage within lysosomes may interrupt normal functioning of other organelles and leads to cellular injury. In turn, this leads to enlargement and dysfunction of the entire organ involved (eg: cardiomyopathy and muscle weakness). It has been reported that the improper folding and trafficking of alpha-glucosidase resulting from genetic mutations may account for a significant number of Pompe patients. […] We optimized this alpha-glucosidase assay in 1536-well plate format for identification of novel small molecule inhibitors or activators with structures other than the sugar analogs in order to develop new pharmacological chaperones. In particular, this assay is directed towards discovering compounds active in a more natural setting, tissue homogenate, that may have been missed by screens of the purified enzyme under more stringent conditions.
NCGC Assay Protocol Summary: This is a fluorogenic enzyme assay with 4-methylumbelliferyl-alpha-D-glucopyranoside as the substrate and human spleen homogenate containing alpha-glucosidase as the enzyme preparation. Upon hydrolysis of this fluorogenic substrate, the resulting product, 4-methylumbelliferone (which excites at 365 nm and emits at 440 nm) can be detected by a fluorescence plate reader. Data were normalized to the controls for basal activity (without enzyme) and 100% activity (with enzyme). The AC50 values were determined from concentration-response data modeled with the standard Hill equation. Assay buffer: 50 mM citric acid (titrated with potassium phosphate to pH 5.0), 0.01% Tween-20 (pH 5.0 is an optimal condition for this enzyme assay) 1536-well assay protocol for the alpha-glucosidase from human spleen homogenate: (1) Add 2 ul/well spleen homogenate (1 ug) (2) Add 23 nL compounds in DMSO solution. The final titration was 0.5 nM to 58 uM. (3) Add 2 ul of substrate (1 mM final) (4) Incubate at 37 C for 40 min (5) Add 2 ul stop solution (1M NaOH and 1M Glycine mixture, pH 10) (6) Detect the assay plate in a ViewLux plate reader (PerkinElmer) with Ex=365 nm and Em=440nm. Keywords: Alpha-glucosidase, Pompe Disease, pharmacological chaperone, chaperone therapy, high throughput screening, alpha-glucosidase inhibitor, MLSMR, MLSCN, NIH Roadmap, qHTS and NCGC

outcome, inactive:
O=c1cc(-c2ccc(O)cc2)oc2c([C@@H]3O[C@H](CO)[C@@H](O)[C@H](O)[C@H]3O)c(O)cc(O)c12, Cc1sc2ncnc(Sc3nc4ccccc4s3)c2c1C, COc1ccc(C(CC(=O)c2ccccc2)S(=O)(=O)c2ccccc2)cc1 (stereo not given), O=C1NNC(c2ccccc2)=N/C1=C\c1ccc(Cl)cc1, CC(O)[C@@H](N)C(=O)O (stereo not given in full), OCCC(O)CO (stereo not given), Cc1ccc(-c2cn(S(=O)(=O)c3cccc([N+](=O)[O-])c3)nc2N)cc1, ONC(=Nc1ccccc1)c1ccccc1Cl, Cc1c(Br)ccc(NC(=O)COc2ccccc2C(N)=O)c1C, O=C(NCCc1ccccc1)C1CCN(S(=O)(=O)c2ccc(Br)s2)CC1, C=CCn1c(SCC(=O)c2c(N)n(C)c(=O)n(C)c2=O)nc2sc(CC)cc2c1=O, C=CCOC(=O)C(=C)C, Cc1ccc(SCC(CC(C)C)N2CCN(CCc3ccccc3)CCC2=O)cc1 (stereo not given), Cc1nc(=O)c(-c2ccccc2)c(C)n1-c1ccc(Br)cc1, Cc1cc(OCCCC(=O)NCCN2C(=O)S/C(=C\c3cccnc3)C2=O)ccc1Cl, Fc1ccc(Cl)cc1-c1nc(Nc2ccncc2)c2nccnc2n1, CCOC(=O)c1sc(C)c2c1NC(C)(c1cccc3ccccc13)NC2=O (stereo not given), COc1ccc2c(c1)c(=O)c(C(=O)c1ccc(Cl)cc1)cn2CC(=O)Nc1ccc(F)cc1, CCOCCOC(=O)C(C)Oc1ccc(Oc2ncc(C(F)(F)F)cc2Cl)cc1 (stereo not given), S=c1ccc2ccccc2[nH]1, C=CCC(C(=O)c1ccccc1)[N+](C)(C)CC=C (stereo not given), O=c1[nH]oc(O)c1-c1ncc(C(F)(F)F)cc1Cl, Cc1cc2ccccn2c1C(=O)c1cccc(S(=O)(=O)N2CCOCC2)c1, CC(=O)NNC(=O)c1csc(Cc2c(Cl)sc3ccc(Cl)cc23)n1, CCCCc1nn(-c2ccccc2C(F)(F)F)c(=O)n1Cc1ccc(-c2ccccc2S(=O)(=O)NC(=O)c2sccc2C)cc1, COC(=O)c1sc(-c2ccc(C(C)(C)C)cc2)cc1NC(=O)/C=C/C(=O)O, CNC(=O)[C@]1(C(F)(F)F)C[C@H](CCc2ccccc2)CCCO1, C[C@@H]1O[C@@H](OC[C@H]2O[C@@H](Oc3cc(O)c4c(c3)O[C@H](c3ccc(O)c(O)c3)CC4=O)[C@H](O)[C@@H](O)[C@@H]2O)[C@H](O)[C@H](O)[C@H]1O, O=C1C[C@@H](c2ccc3ccccc3c2)N1S(=O)(=O)c1ccccc1[N+](=O)[O-], O=C(Nc1cc(C(=O)Nc2ccc(S(=O)(=O)O)cc2)cc(C(=O)Nc2ccc(S(=O)(=O)O)cc2)c1)Nc1cc(C(=O)Nc2ccc(S(=O)(=O)O)cc2)cc(C(=O)Nc2ccc(S(=O)(=O)O)cc2)c1, O=c1[nH]c(CN2CCN(S(=O)(=O)c3ccc4c(c3)OCCO4)CC2)nc2sc3c(c12)CCCC3, CC(Oc1ccc(Br)cc1Br)C(=O)NC1CCCC1 (stereo not given), O=C(O)C1CC=CC2CCN(C3CCCCC3)C(=O)C21 (stereo not given), COc1ccc(Br)cc1C1C2C=CCC(C)C2C(=O)N1Cc1ccccc1 (stereo not given), CCCCC/C=C\C/C=C\CCCCCCCCCC(N)=O, CCCCN(CC)C(=O)c1ccccc1Oc1ccccc1, O=C(COc1ccc(/C=N/NS(=O)(=O)c2ccccc2)cc1)NCCc1ccccc1, Oc1ccc(N2CCN(C(=S)NCc3ccccc3)CC2)cc1, COc1ccc(C[C@H](C(=O)O)N2C(=O)c3ccc(C(=O)O)cc3C2=O)cc1, CCNc1nc(NC(C)C)nc(N2CC(=O)N(CC(=O)OCC)C2=N)n1, Cc1cc2oc(C(=O)Nc3c(C)n(C)n(-c4ccccc4)c3=O)c(C)c2cc1Cl, CC1(C)Cc2nc3sc4c(SCC(=O)NC(c5ccccc5)c5ccccc5)ncnc4c3cc2CO1, FC(F)(F)c1nc(-c2ccccc2)ncc1-c1nnnn1-c1ccccc1, CCCCNc1ccc(C(=O)Nc2cccc(C)n2)cc1[N+](=O)[O-], COc1cc(NS(=O)(=O)c2ccc3ccccc3c2)c2ncccc2c1, CC/C(=N\NC(=O)c1ccccc1Cl)c1ccc(Br)s1, Cc1noc(C)c1-c1ccc2ncnc(NC(C)c3ccco3)c2c1 (stereo not given), CN(C)CCc1c[nH]c2ccc(Cn3cncn3)cc12, CC1CCC(C(C)C)C(=O)/C1=C\c1ccc(NC(=O)CCC(=O)O)cc1 (stereo not given), O=c1[nH]c2cccnc2n(CCNc2ncc(C(F)(F)F)cc2Cl)c1=O, NC1CCN(O)C1=O (stereo not given), CN1CCN2c3ccccc3Cc3ccccc3[C@@H]2C1, C=C1CCN(C(CC(C)C)C(=O)N2CCOCC2)S(=O)(=O)c2ccccc21 (stereo not given), CCN(CC)/[N+]([O-])=N/Oc1cc(O/[N+]([O-])=N/N2CCCC2CO)c([N+](=O)[O-])cc1[N+](=O)[O-] (stereo not given), Cc1cccc([C@H]2[C@@H]3C=CC[C@@H](C)[C@@H]3C(=O)N2Cc2ccccc2)c1, CCOC(=O)C1=C(C)c2ccccc2OC1C(=O)OCC (stereo not given), O=C(O)CCn1c(O)c(C=C2N=c3ccccc3=N2)sc1=S, COc1cc(OC)c2c(c1C(CCN1CCCCC1)c1ccc(N(C)C)cc1)OC(=O)CC2c1ccc(N(C)C)cc1 (stereo not given), O=C1CN(Cc2ccccc2)S(=O)(=O)c2ccccc21, Cc1cc(=O)oc2cc(NC(=O)C3CC(=O)N(Cc4ccccc4)C3)ccc12 (stereo not given), Cc1c(CN2CCC(CO)(CCOc3ccccc3)CC2)[nH]c2ccc(Cl)cc12, CC(C)=CCN1CCC2(CCc3ccccc32)CC1, CC(CNc1ccc([N+](=O)[O-])cc1)NC(=O)c1ccccc1Br (stereo not given), CC1CCN(S(=O)(=O)c2ccc3ncn(CC(=O)N(C)C4CCCCC4)c(=O)c3c2)CC1, OC(COCC1COc2ccccc2O1)CN1CCN(c2ccc(F)cc2)CC1 (stereo not given)
